{
  "source": "the supplement of paper PMC6555819",
  "data": [
    {"tested_on": "PPARg DBDmut:RXRa IVT, anti-PPARg (DBD mutation: PPARg1 K132A/R137A, NR concentration 270 nM, RXRa partner concentration 90 nM)", "assay": "PBM binding z-score (relative to random genomic background probes); higher = stronger binding; sequences stand for … in GC…GCGATTGACAGCGTAGAATGAAGG", "summary_of_the_method": "(§1)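 Regression normalization was applied to scanned fluorescence from custom Agilent 4×180K protein-binding microarrays. Before scanning, arrays were incubated 1 h with ligand-free nuclear receptor dimers, and binding was detected with antibodies against each partner (one per run). Binding z-scores use the random background probes as reference.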", "values": [
      {"sequence": "ATCGAAAGGTCGACGAGGTGAATATACACCGTTT", "PBM binding z-score": 1.87},
      {"sequence": "CGTCCTAGGTCAAGGTCAGTGAAAGAGACTCGAA", "PBM binding z-score": 0.311},
      {"sequence": "CTCGAAAGGTCGTGCTCAGGTGAGCATACCAAAC", "PBM binding z-score": 0.195},
      {"sequence": "ATCGAAAGGTCGAAGGTGAGTATACCCACCCGAA", "PBM binding z-score": 0.373},
      {"sequence": "CCGGCTGGGGCAGAAAGGTTACCATACCATCCGG", "PBM binding z-score": -1.63},
      {"sequence": "AGAATGAGGTTATTAAGACCAGGGAATTGCGGTC", "PBM binding z-score": 1.16},
      {"sequence": "ATCGAACGGTCGAAGGTGAGTATACCCACCCGAA", "PBM binding z-score": 0.226},
      {"sequence": "CATACAGGGTCAGCTAGGCAAGAGTAGGGACGGC", "PBM binding z-score": 0.128},
      {"sequence": "AGAATGAGGTTAAGATCAGGGAAACAGAATACAT", "PBM binding z-score": 1.43},
      {"sequence": "ACAGACAGGTGAGGGAAGGTAACTCAGCTGGACG", "PBM binding z-score": 0.431},
      {"sequence": "GCTAGTTGGTCAGTAGAAGGTCACACACCGGTCG", "PBM binding z-score": -0.208},
      {"sequence": "CCAGACAGGTGAGAAGGCAACTCAGCCTCGATTA", "PBM binding z-score": -0.447},
      {"sequence": "ATCTCTAGGTAAAGTTCCGTGAAAGATCGATAGA", "PBM binding z-score": 0.867},
      {"sequence": "TCTAGTTGGTCACGGAGGTCACGCACGACGGGTA", "PBM binding z-score": 1.18},
      {"sequence": "TTACCATGGTGAAAGGTCGTTGATGCACGCCTTG", "PBM binding z-score": 0.347},
      {"sequence": "CGAACTAGGTCATTGACAGGACATTGAATAGTAA", "PBM binding z-score": 1.94},
      {"sequence": "GGAACGAGGGCAAGTAGATAGCAGAGTTTGATGG", "PBM binding z-score": -0.498},
      {"sequence": "AGAACGAGGGCACGCTGAGTTGATCGCAGAGTAG", "PBM binding z-score": 0.408},
      {"sequence": "CATCCAGGGTCAGCTAGGCCAGAGTAGGGACGGC", "PBM binding z-score": 0.576},
      {"sequence": "CCGAGTAGGTTATGGGGAATTCAGGCAACGGTGA", "PBM binding z-score": -0.221},
      {"sequence": "ACTCGGAGGACAAAGGTCGGAGCTACGCCAGTGA", "PBM binding z-score": -0.143},
      {"sequence": "GGAACGAGGGCAAAGTTGACAGCATCTGTCGACG", "PBM binding z-score": 1.12},
      {"sequence": "TCTTGTTGATCAAGCAGGTTAAGAAAGCCTGAGT", "PBM binding z-score": -0.406},
      {"sequence": "CCGAGTAGGTTATGGGGCCTTCAGGCAACGGTGA", "PBM binding z-score": -0.856},
      {"sequence": "TCTCGGAGGACGCGAAAGGTCAGAGCTCGACATC", "PBM binding z-score": 1.57},
      {"sequence": "TAGCCTAGGTCAGATTGGGCCAGTATACGCTATA", "PBM binding z-score": -0.745},
      {"sequence": "GATATTAGTTGAAAGGGCAACCGAATGATTCTCG", "PBM binding z-score": 0.952},
      {"sequence": "GGAACGAGGGCAAGCTGATAGCAGAGTTTGATGG", "PBM binding z-score": -0.705},
      {"sequence": "CCGACTGGGGCACGGTTACCATAACGCACAGCCA", "PBM binding z-score": -0.407},
      {"sequence": "GCAGACAGGTGGAACGCAGGTAACTCAGGGTGGC", "PBM binding z-score": -1.02},
      {"sequence": "AGAATGAGGCTATACGTAGATCAGGGAAGAAAGT", "PBM binding z-score": 0.633},
      {"sequence": "CCAGACAGGTGAGAAGGTACCTCAGCCTCGATTA", "PBM binding z-score": -0.603},
      {"sequence": "GCTAGCAGGCCATTTGCGTCACTCAATGACGGGC", "PBM binding z-score": -0.895},
      {"sequence": "ATCGAAAGTTCGACGAGGTGAGTATACACCGTTT", "PBM binding z-score": 0.332},
      {"sequence": "CCTCAGAGGACAACAGGAGGTCAGAGCTGCCAGA", "PBM binding z-score": -0.428},
      {"sequence": "CGTCAAAGTTCAACTAAGGTAACGTACAGCACGC", "PBM binding z-score": 0.979},
      {"sequence": "GAAACAGGGTCAAGGCCAGAGTACGCGTATTGAT", "PBM binding z-score": 1.43},
      {"sequence": "GCTTGTAGATCAAGGTTAAGAACGACTAAGCTAA", "PBM binding z-score": 0.637},
      {"sequence": "TCTTGTAGATCAAAGGTTAAGAATGCCGAAGCCT", "PBM binding z-score": 1.47},
      {"sequence": "GCTTGTAGTTCAAGGTTAAGAAAGACTAAGCTAA", "PBM binding z-score": 0.1}
    ]},
    {"tested_on": "PPARg DBDmut IVT, anti-PPARg (DBD mutation: PPARg1 K132A/R137A, NR concentration 270 nM)", "assay": "PBM binding z-score (relative to random genomic background probes); higher = stronger binding; sequences stand for … in GC…GCGATTGACAGCGTAGAATGAAGG", "summary_of_the_method": "as §1", "values": [
      {"sequence": "ATCGAAAGGTCGACGAGGTGAATATACACCGTTT", "PBM binding z-score": 0.44},
      {"sequence": "CGTCCTAGGTCAAGGTCAGTGAAAGAGACTCGAA", "PBM binding z-score": 0.279},
      {"sequence": "CTCGAAAGGTCGTGCTCAGGTGAGCATACCAAAC", "PBM binding z-score": 0.25},
      {"sequence": "ATCGAAAGGTCGAAGGTGAGTATACCCACCCGAA", "PBM binding z-score": 0.686},
      {"sequence": "CCGGCTGGGGCAGAAAGGTTACCATACCATCCGG", "PBM binding z-score": -1.34},
      {"sequence": "AGAATGAGGTTATTAAGACCAGGGAATTGCGGTC", "PBM binding z-score": 0.232},
      {"sequence": "ATCGAACGGTCGAAGGTGAGTATACCCACCCGAA", "PBM binding z-score": -0.543},
      {"sequence": "CATACAGGGTCAGCTAGGCAAGAGTAGGGACGGC", "PBM binding z-score": 0.564},
      {"sequence": "AGAATGAGGTTAAGATCAGGGAAACAGAATACAT", "PBM binding z-score": 0.885},
      {"sequence": "ACAGACAGGTGAGGGAAGGTAACTCAGCTGGACG", "PBM binding z-score": -0.614},
      {"sequence": "GCTAGTTGGTCAGTAGAAGGTCACACACCGGTCG", "PBM binding z-score": 0.144},
      {"sequence": "CCAGACAGGTGAGAAGGCAACTCAGCCTCGATTA", "PBM binding z-score": -0.637},
      {"sequence": "ATCTCTAGGTAAAGTTCCGTGAAAGATCGATAGA", "PBM binding z-score": 0.679},
      {"sequence": "TCTAGTTGGTCACGGAGGTCACGCACGACGGGTA", "PBM binding z-score": 2.02},
      {"sequence": "TTACCATGGTGAAAGGTCGTTGATGCACGCCTTG", "PBM binding z-score": -0.209},
      {"sequence": "CGAACTAGGTCATTGACAGGACATTGAATAGTAA", "PBM binding z-score": 1.62},
      {"sequence": "GGAACGAGGGCAAGTAGATAGCAGAGTTTGATGG", "PBM binding z-score": -0.505},
      {"sequence": "AGAACGAGGGCACGCTGAGTTGATCGCAGAGTAG", "PBM binding z-score": -0.362},
      {"sequence": "CATCCAGGGTCAGCTAGGCCAGAGTAGGGACGGC", "PBM binding z-score": 0.124},
      {"sequence": "CCGAGTAGGTTATGGGGAATTCAGGCAACGGTGA", "PBM binding z-score": 0.307},
      {"sequence": "ACTCGGAGGACAAAGGTCGGAGCTACGCCAGTGA", "PBM binding z-score": -0.29},
      {"sequence": "GGAACGAGGGCAAAGTTGACAGCATCTGTCGACG", "PBM binding z-score": 0.308},
      {"sequence": "TCTTGTTGATCAAGCAGGTTAAGAAAGCCTGAGT", "PBM binding z-score": 0.392},
      {"sequence": "CCGAGTAGGTTATGGGGCCTTCAGGCAACGGTGA", "PBM binding z-score": -1.59},
      {"sequence": "TCTCGGAGGACGCGAAAGGTCAGAGCTCGACATC", "PBM binding z-score": 0.428},
      {"sequence": "TAGCCTAGGTCAGATTGGGCCAGTATACGCTATA", "PBM binding z-score": -0.0991},
      {"sequence": "GATATTAGTTGAAAGGGCAACCGAATGATTCTCG", "PBM binding z-score": 0.799},
      {"sequence": "GGAACGAGGGCAAGCTGATAGCAGAGTTTGATGG", "PBM binding z-score": -0.924},
      {"sequence": "CCGACTGGGGCACGGTTACCATAACGCACAGCCA", "PBM binding z-score": -0.566},
      {"sequence": "GCAGACAGGTGGAACGCAGGTAACTCAGGGTGGC", "PBM binding z-score": -1.2},
      {"sequence": "AGAATGAGGCTATACGTAGATCAGGGAAGAAAGT", "PBM binding z-score": 0.637},
      {"sequence": "CCAGACAGGTGAGAAGGTACCTCAGCCTCGATTA", "PBM binding z-score": -0.799},
      {"sequence": "GCTAGCAGGCCATTTGCGTCACTCAATGACGGGC", "PBM binding z-score": -0.638},
      {"sequence": "ATCGAAAGTTCGACGAGGTGAGTATACACCGTTT", "PBM binding z-score": 1.16},
      {"sequence": "CCTCAGAGGACAACAGGAGGTCAGAGCTGCCAGA", "PBM binding z-score": -1.85},
      {"sequence": "CGTCAAAGTTCAACTAAGGTAACGTACAGCACGC", "PBM binding z-score": 0.528},
      {"sequence": "GAAACAGGGTCAAGGCCAGAGTACGCGTATTGAT", "PBM binding z-score": 1.01},
      {"sequence": "GCTTGTAGATCAAGGTTAAGAACGACTAAGCTAA", "PBM binding z-score": -0.445},
      {"sequence": "TCTTGTAGATCAAAGGTTAAGAATGCCGAAGCCT", "PBM binding z-score": 0.478},
      {"sequence": "GCTTGTAGTTCAAGGTTAAGAAAGACTAAGCTAA", "PBM binding z-score": 0.576}
    ]}
  ]
}
